# From the supplement of paper PMC10849652
# Targets with a hit are over-represented here; the source holds about 7,900 in all. About 0.6% of all pairs of compound and target were hits. A number with no mark means an inactive call.
# Assays:
# Assay in all cases: log2 fold change, soluble protein after heating vs DMSO (PISA); higher = thermal stabilisation; K562 cells, 10 uM, 30 min; active = over 0.2 and 3.5 SD of the protein, either way, in both replicates (recomputed)
# [1] = compound: Cc1cccc(CC(=O)N2CCc3c2ccc(-c2cn(C)c4ncnc(N)c24)c3F)n1
# Outline: (§1)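 K562 cells at 2×10^6 cells/mL were treated with 10 μM compound for 30 min. Aliquots were heated for 3 min across 48°C-58°C, pooled, and extracted in PBS with 0.5% NP-40 at 4°C; soluble protein was the supernatant after 21,000xg for 90 min. Soluble protein was quantified by TMTpro 16plex LC-MS/MS with channel sums equalised, and reported as log2 fold change in thermal stability against DMSO controls, with values from duplicates.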
# nilotinib = compound: Cc1cn(-c2cc(NC(=O)c3ccc(C)c(Nc4nccc(-c5cccnc5)n4)c3)cc(C(F)(F)F)c2)cn1 [nilotinib]
# Outline: as §1
# [2] = compound: Cc1nc(Nc2n[nH]c3c2CN(C(=O)N[C@H](CN(C)C)c2ccccc2)C3(C)C)c2sccc2n1
# Outline: as §1
# dasatinib = compound: Cc1nc(Nc2ncc(C(=O)Nc3c(C)cccc3Cl)s2)cc(N2CCN(CCO)CC2)n1 [dasatinib]
# Outline: as §1
# [3] = compound: Cc1ncc(-c2ccnc(Nc3ccc(S(C)(=O)=O)cc3)n2)n1C(C)C
# Outline: as §1
# [4] = compound: Cn1cc(-c2ccc3c(c2)CCN3C(=O)Cc2cccc(C(F)(F)F)c2)c2c(N)ncnc21
# Outline: as §1
# [5] = compound: Cn1cc(-c2ccc3nnc(C(F)(F)c4ccc5ncccc5c4)n3n2)cn1
# Outline: as §1
# mubritinib = compound: FC(F)(F)c1ccc(/C=C/c2nc(COc3ccc(CCCCn4ccnn4)cc3)co2)cc1 [mubritinib]
# Outline: as §1
# [6] = compound: NC(=O)Nc1cc(-c2cccc(F)c2)sc1C(=O)N[C@H]1CCCNC1
# Outline: as §1
# [7] = compound: NC(=O)c1cnc(N[C@@H]2CCCC[C@@H]2N)nc1Nc1cccc(-n2nccn2)c1
# Outline: as §1
# [8] = compound: NC1(c2ccc(-c3nc4ccn5c(=O)[nH]nc5c4cc3-c3ccccc3)cc2)CCC1
# Outline: as §1
# [9] = compound: NCC(=O)Nc1ccc(-n2nc(C(F)(F)F)cc2-c2ccc3c(ccc4ccccc43)c2)cc1
# Outline: as §1
# entinostat = compound: Nc1ccccc1NC(=O)c1ccc(CNC(=O)OCc2cccnc2)cc1 [entinostat]
# Outline: as §1
# vorinostat = compound: O=C(CCCCCCC(=O)Nc1ccccc1)NO [vorinostat]
# Outline: as §1
# citarinostat = compound: O=C(CCCCCCNC(=O)c1cnc(N(c2ccccc2)c2ccccc2Cl)nc1)NO [citarinostat]
# Outline: as §1
# silmitasertib = compound: O=C(O)c1ccc2c(c1)nc(Nc1cccc(Cl)c1)c1ccncc12 [silmitasertib]
# Outline: as §1
# [10] = compound: c1cc(OCCN2CCCCC2)cc(-c2n[nH]c3ccc(-c4nnc[nH]4)cc23)c1
# Outline: as §1
# bafetinib = compound: Cc1ccc(NC(=O)c2ccc(CN3CC[C@H](N(C)C)C3)c(C(F)(F)F)c2)cc1Nc1nccc(-c2cncnc2)n1 [bafetinib]
# Outline: as §1
# tipifarnib = compound: Cn1cncc1[C@@](N)(c1ccc(Cl)cc1)c1ccc2c(c1)c(-c1cccc(Cl)c1)cc(=O)n2C [tipifarnib]
# Outline: as §1
# [11] = compound: O=C1NC(=O)C(c2cnc3ccccn23)=C1c1cn2c3c(cc(F)cc13)CN(C(=O)N1CCCCC1)CC2
# Outline: as §1
# UniProt Q96RI0, sequence (Q96RI0 whole entry, looked up): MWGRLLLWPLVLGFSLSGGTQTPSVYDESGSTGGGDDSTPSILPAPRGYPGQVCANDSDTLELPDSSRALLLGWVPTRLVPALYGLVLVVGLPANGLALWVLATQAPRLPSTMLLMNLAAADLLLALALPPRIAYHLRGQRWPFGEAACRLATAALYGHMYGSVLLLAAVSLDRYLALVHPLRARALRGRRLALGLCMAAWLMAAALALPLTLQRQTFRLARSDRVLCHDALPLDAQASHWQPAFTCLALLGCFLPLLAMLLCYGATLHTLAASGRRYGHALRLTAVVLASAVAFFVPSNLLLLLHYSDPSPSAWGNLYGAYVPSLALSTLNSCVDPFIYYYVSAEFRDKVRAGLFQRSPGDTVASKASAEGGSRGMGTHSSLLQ
# UniProt Q4LDG9, sequence (Q4LDG9 whole entry, looked up): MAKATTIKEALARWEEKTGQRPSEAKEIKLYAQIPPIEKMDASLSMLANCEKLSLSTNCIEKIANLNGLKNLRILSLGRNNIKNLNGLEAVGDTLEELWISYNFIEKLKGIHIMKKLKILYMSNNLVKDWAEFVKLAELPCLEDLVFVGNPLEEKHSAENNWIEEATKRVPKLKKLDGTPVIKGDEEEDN
# UniProt Q9Y6B2, sequence (Q9Y6B2 whole entry, looked up): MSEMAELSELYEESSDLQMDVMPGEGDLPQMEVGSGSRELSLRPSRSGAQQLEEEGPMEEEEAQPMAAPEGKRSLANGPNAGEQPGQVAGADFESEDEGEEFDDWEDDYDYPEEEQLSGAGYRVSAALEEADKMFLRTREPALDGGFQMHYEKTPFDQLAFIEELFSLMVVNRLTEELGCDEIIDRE
# UniProt Q96PV7, sequence (Q96PV7 whole entry, looked up): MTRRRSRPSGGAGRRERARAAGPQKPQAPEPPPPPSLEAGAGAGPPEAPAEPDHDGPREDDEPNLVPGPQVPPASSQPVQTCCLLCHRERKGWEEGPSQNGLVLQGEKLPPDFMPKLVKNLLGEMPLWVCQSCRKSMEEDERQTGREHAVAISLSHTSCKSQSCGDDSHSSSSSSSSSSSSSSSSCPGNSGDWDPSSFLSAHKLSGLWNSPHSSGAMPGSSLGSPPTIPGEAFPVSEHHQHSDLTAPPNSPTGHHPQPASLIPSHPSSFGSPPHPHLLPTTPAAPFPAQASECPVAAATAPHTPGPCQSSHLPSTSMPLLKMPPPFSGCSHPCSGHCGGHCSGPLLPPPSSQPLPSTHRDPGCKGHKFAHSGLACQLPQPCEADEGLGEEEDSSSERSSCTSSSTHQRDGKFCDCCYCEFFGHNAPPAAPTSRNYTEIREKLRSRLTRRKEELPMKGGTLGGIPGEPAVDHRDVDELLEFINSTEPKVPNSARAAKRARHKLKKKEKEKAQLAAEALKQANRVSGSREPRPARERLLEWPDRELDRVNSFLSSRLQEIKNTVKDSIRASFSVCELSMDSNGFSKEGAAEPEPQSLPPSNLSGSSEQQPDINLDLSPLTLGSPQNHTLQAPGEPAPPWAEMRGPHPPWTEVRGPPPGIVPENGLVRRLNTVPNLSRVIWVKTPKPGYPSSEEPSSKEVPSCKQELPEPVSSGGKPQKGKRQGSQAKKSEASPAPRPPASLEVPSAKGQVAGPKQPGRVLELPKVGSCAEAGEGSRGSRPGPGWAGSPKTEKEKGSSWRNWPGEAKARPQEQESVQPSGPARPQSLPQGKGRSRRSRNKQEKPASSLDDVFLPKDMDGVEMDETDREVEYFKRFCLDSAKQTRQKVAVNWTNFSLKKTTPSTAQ
# UniProt Q8NDI1, sequence (Q8NDI1 whole entry, looked up): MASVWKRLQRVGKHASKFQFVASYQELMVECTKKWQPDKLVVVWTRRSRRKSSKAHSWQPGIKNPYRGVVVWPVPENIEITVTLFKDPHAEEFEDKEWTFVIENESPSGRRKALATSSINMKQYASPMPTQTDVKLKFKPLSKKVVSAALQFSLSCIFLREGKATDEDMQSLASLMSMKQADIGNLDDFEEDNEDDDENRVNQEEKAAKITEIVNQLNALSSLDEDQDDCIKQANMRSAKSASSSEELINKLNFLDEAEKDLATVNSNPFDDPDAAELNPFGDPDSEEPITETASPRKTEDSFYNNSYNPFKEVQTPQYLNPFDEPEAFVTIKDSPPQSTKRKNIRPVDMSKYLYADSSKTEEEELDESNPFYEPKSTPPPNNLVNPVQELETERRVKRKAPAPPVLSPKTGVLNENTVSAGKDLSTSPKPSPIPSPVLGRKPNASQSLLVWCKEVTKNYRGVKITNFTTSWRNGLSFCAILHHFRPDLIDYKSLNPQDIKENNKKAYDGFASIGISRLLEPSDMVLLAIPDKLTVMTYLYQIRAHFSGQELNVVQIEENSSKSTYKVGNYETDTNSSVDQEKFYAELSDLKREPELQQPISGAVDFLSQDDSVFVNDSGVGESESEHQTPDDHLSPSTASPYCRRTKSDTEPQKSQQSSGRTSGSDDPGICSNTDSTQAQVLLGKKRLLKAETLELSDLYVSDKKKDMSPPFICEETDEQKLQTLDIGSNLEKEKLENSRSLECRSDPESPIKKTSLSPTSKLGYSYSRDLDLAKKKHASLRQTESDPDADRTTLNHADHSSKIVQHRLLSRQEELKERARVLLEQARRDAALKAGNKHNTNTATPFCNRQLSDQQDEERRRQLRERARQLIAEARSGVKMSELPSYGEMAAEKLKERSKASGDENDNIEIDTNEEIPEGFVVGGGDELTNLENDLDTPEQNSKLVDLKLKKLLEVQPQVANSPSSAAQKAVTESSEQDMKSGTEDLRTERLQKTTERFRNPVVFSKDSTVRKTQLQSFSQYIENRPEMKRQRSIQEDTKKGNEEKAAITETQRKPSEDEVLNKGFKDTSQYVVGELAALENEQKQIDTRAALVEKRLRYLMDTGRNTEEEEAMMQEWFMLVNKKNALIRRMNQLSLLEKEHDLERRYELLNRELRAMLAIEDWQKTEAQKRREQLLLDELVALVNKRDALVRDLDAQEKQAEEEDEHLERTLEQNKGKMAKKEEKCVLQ
# UniProt P29692, sequence (P29692 whole entry, looked up): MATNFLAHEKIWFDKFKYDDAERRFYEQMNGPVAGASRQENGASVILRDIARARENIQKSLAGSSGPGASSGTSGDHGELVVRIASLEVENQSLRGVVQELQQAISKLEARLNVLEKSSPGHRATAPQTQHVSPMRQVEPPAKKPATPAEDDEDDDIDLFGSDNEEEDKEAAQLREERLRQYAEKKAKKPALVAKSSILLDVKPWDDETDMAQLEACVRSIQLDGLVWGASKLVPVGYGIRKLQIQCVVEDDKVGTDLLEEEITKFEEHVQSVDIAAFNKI
# UniProt Q9NQZ7, sequence (Q9NQZ7 whole entry, looked up): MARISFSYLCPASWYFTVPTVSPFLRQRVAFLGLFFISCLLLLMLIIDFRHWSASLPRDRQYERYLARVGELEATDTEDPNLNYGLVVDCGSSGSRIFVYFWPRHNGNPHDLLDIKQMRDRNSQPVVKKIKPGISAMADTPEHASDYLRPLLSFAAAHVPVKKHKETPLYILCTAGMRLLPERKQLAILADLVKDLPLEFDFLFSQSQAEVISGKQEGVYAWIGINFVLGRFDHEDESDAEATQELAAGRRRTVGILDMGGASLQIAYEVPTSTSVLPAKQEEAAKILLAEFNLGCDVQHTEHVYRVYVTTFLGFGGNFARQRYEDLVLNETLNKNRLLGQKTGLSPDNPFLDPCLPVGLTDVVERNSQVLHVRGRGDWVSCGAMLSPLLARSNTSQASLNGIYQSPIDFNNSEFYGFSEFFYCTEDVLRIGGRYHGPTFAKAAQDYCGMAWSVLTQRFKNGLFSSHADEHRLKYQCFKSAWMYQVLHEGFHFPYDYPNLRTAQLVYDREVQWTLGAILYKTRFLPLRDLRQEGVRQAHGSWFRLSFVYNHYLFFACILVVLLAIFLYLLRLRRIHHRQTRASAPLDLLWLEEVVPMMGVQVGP
# UniProt Q2TBE0, sequence (Q2TBE0 whole entry, looked up): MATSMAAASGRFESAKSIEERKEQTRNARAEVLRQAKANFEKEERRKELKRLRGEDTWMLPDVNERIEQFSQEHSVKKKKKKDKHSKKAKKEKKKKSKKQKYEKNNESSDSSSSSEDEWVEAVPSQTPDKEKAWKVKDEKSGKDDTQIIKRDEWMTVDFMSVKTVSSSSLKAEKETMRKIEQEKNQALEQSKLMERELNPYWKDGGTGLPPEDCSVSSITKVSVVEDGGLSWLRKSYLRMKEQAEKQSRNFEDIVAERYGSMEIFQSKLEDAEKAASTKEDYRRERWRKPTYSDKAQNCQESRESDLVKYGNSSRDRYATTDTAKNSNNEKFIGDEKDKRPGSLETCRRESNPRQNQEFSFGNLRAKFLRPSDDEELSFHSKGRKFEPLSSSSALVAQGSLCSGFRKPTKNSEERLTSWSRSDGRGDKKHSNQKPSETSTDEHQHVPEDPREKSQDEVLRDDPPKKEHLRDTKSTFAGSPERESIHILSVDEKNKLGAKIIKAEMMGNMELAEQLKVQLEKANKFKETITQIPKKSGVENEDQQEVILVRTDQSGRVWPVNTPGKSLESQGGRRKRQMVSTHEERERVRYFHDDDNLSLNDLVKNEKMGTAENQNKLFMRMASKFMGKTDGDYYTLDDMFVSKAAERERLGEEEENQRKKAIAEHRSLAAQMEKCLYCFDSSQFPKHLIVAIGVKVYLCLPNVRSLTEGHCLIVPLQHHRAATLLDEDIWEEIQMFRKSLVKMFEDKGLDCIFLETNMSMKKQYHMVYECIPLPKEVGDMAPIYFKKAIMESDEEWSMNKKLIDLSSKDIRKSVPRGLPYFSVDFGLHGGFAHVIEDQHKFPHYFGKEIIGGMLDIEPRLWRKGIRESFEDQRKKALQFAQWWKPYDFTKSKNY
# UniProt Q86YN1, sequence (Q86YN1 whole entry, looked up): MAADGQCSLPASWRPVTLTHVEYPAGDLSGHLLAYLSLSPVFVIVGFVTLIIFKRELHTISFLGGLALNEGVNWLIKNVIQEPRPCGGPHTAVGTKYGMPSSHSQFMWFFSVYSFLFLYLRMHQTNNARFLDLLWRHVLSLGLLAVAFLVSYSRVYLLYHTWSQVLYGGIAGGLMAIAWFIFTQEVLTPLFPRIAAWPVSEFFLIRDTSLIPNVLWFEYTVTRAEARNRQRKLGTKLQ
target,measurement,setting,value
DHRS13 (UniProt Q6UX07),log2 fold change,[1],-0.208
same,log2 fold change,nilotinib,0.197
same,log2 fold change,[2],-0.153
same,log2 fold change,dasatinib,0.005
same,log2 fold change,[3],-0.106
same,log2 fold change,[4],0.021
same,log2 fold change,[5],-0.168
same,log2 fold change,mubritinib,0.049
same,log2 fold change,[6],0.182
same,log2 fold change,[7],-0.012
same,log2 fold change,[8],0.102
same,log2 fold change,[9],0.156
same,log2 fold change,entinostat,0.043
same,log2 fold change,vorinostat,-0.013
same,log2 fold change,citarinostat,0.1
same,log2 fold change,silmitasertib,0.087
same,log2 fold change,[10],-0.06
DYNC1I2 isoform 2 (UniProt Q13409),log2 fold change,bafetinib,-0.038
same,log2 fold change,[4],-0.311
same,log2 fold change,[5],-0.067
same,log2 fold change,tipifarnib,0.177
same,log2 fold change,mubritinib,0.067
same,log2 fold change,[6],0.181
same,log2 fold change,[7],0
same,log2 fold change,[8],-0.037
same,log2 fold change,entinostat,-0.206
same,log2 fold change,citarinostat,0.094
same,log2 fold change,silmitasertib,-0.154
same,log2 fold change,[11],-0.127
same,log2 fold change,[10],-0.035
DNAL1 (UniProt Q4LDG9),log2 fold change,bafetinib,0.035
same,log2 fold change,dasatinib,0.017
same,log2 fold change,[4],0.186
same,log2 fold change,[5],0.012
same,log2 fold change,[7],0.035
same,log2 fold change,[9],0.05
same,log2 fold change,[11],-0.26
FADS1 (UniProt F5GYH4),log2 fold change,bafetinib,0.034
same,log2 fold change,[9],-0.191
F2RL3 (UniProt Q96RI0),log2 fold change,dasatinib,-0.03
same,log2 fold change,[4],-0.051
same,log2 fold change,[5],0.043
same,log2 fold change,tipifarnib,-0.016
same,log2 fold change,[7],0.003
same,log2 fold change,[9],-0.085
EEF1D isoform 3 (UniProt P29692),log2 fold change,mubritinib,-0.014
same,log2 fold change,[8],0.2
same,log2 fold change,silmitasertib,-0.401
FAM193B (UniProt Q96PV7),log2 fold change,bafetinib,0.19
same,log2 fold change,dasatinib,-0.01
same,log2 fold change,[4],0.171
same,log2 fold change,tipifarnib,-0.027
same,log2 fold change,[6],0.22
same,log2 fold change,[7],-0.053
same,log2 fold change,[9],-0.014
same,log2 fold change,entinostat,0.25
same,log2 fold change,citarinostat,0.032
same,log2 fold change,[11],0.149
same,log2 fold change,[10],-0.205
DCAF12 (UniProt Q5T6F0),log2 fold change,[1],0.124
same,log2 fold change,mubritinib,0.087
same,log2 fold change,[6],-0.025
same,log2 fold change,[8],-0.201
same,log2 fold change,entinostat,-0.003
same,log2 fold change,vorinostat,-0.021
same,log2 fold change,citarinostat,-0.033
same,log2 fold change,silmitasertib,0.051
same,log2 fold change,[10],0.055
DDX27 (UniProt Q96GQ7),log2 fold change,[1],-0.093
same,log2 fold change,nilotinib,-0.193
same,log2 fold change,[2],-0.051
same,log2 fold change,dasatinib,0.21
same,log2 fold change,[3],0.3
same,log2 fold change,[4],-0.313
same,log2 fold change,[5],-0.151
same,log2 fold change,mubritinib,-0.146
same,log2 fold change,[6],0.002
same,log2 fold change,[7],0.04
same,log2 fold change,[8],0.198
same,log2 fold change,[9],0.123
same,log2 fold change,entinostat,-0.106
same,log2 fold change,vorinostat,-0.039
same,log2 fold change,citarinostat,-0.103
same,log2 fold change,silmitasertib,0.087
same,log2 fold change,[11],0.326
same,log2 fold change,[10],-0.218
ERF (UniProt P50548),log2 fold change,[1],0.194
same,log2 fold change,[6],-0.53
same,log2 fold change,entinostat,-0.019
same,log2 fold change,vorinostat,0.023
same,log2 fold change,[11],-0.273
EHBP1 (UniProt Q8NDI1),log2 fold change,[1],-0.154
same,log2 fold change,[4],-0.076
same,log2 fold change,mubritinib,-0.586 (active)
same,log2 fold change,[7],-0.092
same,log2 fold change,[8],0.017
same,log2 fold change,vorinostat,-0.034
same,log2 fold change,citarinostat,-0.009
same,log2 fold change,silmitasertib,0.087
same,log2 fold change,[10],-0.14
ELF1 (UniProt P32519),log2 fold change,nilotinib,0.096
same,log2 fold change,[2],-0.028
same,log2 fold change,dasatinib,-0.134
same,log2 fold change,[3],0.122
same,log2 fold change,[4],0.003
same,log2 fold change,[5],0.049
same,log2 fold change,tipifarnib,-0.024
same,log2 fold change,[6],-0.124
same,log2 fold change,[7],-0.044
same,log2 fold change,entinostat,-0.11
same,log2 fold change,citarinostat,-0.089
same,log2 fold change,[11],-0.075
same,log2 fold change,[10],-0.18
EID1 (UniProt Q9Y6B2),log2 fold change,[1],-0.438
same,log2 fold change,nilotinib,-0.022
same,log2 fold change,[2],-0.084
same,log2 fold change,[3],-0.032
same,log2 fold change,tipifarnib,-0.097
same,log2 fold change,mubritinib,0.208
same,log2 fold change,[6],-0.078
same,log2 fold change,[8],-0.055
same,log2 fold change,entinostat,0.086
same,log2 fold change,vorinostat,-0.457
same,log2 fold change,silmitasertib,-0.156
same,log2 fold change,[11],-0.652
EPHX2 (UniProt E5RI53),log2 fold change,bafetinib,-0.17
same,log2 fold change,[11],-0.058
CWF19L2 (UniProt Q2TBE0),log2 fold change,[1],-0.285
same,log2 fold change,dasatinib,0.118
same,log2 fold change,[4],-0.102
same,log2 fold change,[5],0.001
same,log2 fold change,tipifarnib,0.083
same,log2 fold change,[6],0.129
same,log2 fold change,[7],0.013
same,log2 fold change,entinostat,-0.134
same,log2 fold change,vorinostat,-0.184
same,log2 fold change,citarinostat,0.13
same,log2 fold change,[10],-0.001
EPHB4 (UniProt P54760),log2 fold change,[5],-0.051
same,log2 fold change,tipifarnib,-0.257
same,log2 fold change,mubritinib,0.176
same,log2 fold change,[6],-0.207
same,log2 fold change,[8],-0.102
same,log2 fold change,entinostat,0.122
same,log2 fold change,silmitasertib,0.18
ENTPD7 (UniProt Q9NQZ7),log2 fold change,bafetinib,-0.165
same,log2 fold change,nilotinib,-0.104
same,log2 fold change,[2],-0.17
same,log2 fold change,dasatinib,-0.235
same,log2 fold change,[3],0.056
same,log2 fold change,tipifarnib,0.163
same,log2 fold change,mubritinib,0.097
same,log2 fold change,[6],0.024
same,log2 fold change,[8],-0.052
same,log2 fold change,entinostat,0.236
same,log2 fold change,citarinostat,0.131
same,log2 fold change,silmitasertib,-0.357
same,log2 fold change,[11],-0.098
same,log2 fold change,[10],-0.138
DOLPP1 (UniProt Q86YN1),log2 fold change,bafetinib,-0.089
same,log2 fold change,nilotinib,0.035
same,log2 fold change,[2],-0.062
same,log2 fold change,[3],-0.023
same,log2 fold change,[4],-0.045
same,log2 fold change,[5],-0.006
same,log2 fold change,tipifarnib,0.075
same,log2 fold change,mubritinib,0.021
same,log2 fold change,[7],-0.102
same,log2 fold change,[8],-0.053
same,log2 fold change,[9],-0.003
same,log2 fold change,citarinostat,0.075
same,log2 fold change,silmitasertib,0.008
same,log2 fold change,[10],-0.007
EZH2 isoform 2 (UniProt Q15910),log2 fold change,bafetinib,0.146
same,log2 fold change,dasatinib,-0.113
same,log2 fold change,[4],0.055
same,log2 fold change,tipifarnib,-0.021
same,log2 fold change,mubritinib,-0.097
same,log2 fold change,[6],0.316
same,log2 fold change,[7],-0.004
same,log2 fold change,[8],0.342
same,log2 fold change,[9],0.33
same,log2 fold change,entinostat,-0.039
same,log2 fold change,silmitasertib,0.046
same,log2 fold change,[11],-0.118
DENND1A isoform 6 (UniProt Q8TEH3),log2 fold change,bafetinib,-0.086
same,log2 fold change,tipifarnib,-0.113
same,log2 fold change,[9],-0.119
ELOVL7 (UniProt A1L3X0),log2 fold change,dasatinib,-0.088
same,log2 fold change,[4],-0.057
same,log2 fold change,[7],-0.001
same,log2 fold change,[11],-0.09
DHPS (UniProt M0R1T2),log2 fold change,bafetinib,0.081
same,log2 fold change,[6],0.063
same,log2 fold change,entinostat,0.072
"DDX46, A0A0C4DG89",log2 fold change,nilotinib,0.151
same,log2 fold change,[2],-0.322
same,log2 fold change,[3],0.032
same,log2 fold change,mubritinib,0.242
same,log2 fold change,[8],-0.177
same,log2 fold change,silmitasertib,-0.288
same,log2 fold change,[11],-0.148
ENTR1 (UniProt Q96C92),log2 fold change,dasatinib,0.003
same,log2 fold change,tipifarnib,0.259
same,log2 fold change,[9],-0.284
DLK1 (UniProt P80370),log2 fold change,dasatinib,-0.012
same,log2 fold change,[4],-0.279
same,log2 fold change,[9],-0.061
same,log2 fold change,citarinostat,-0.018
same,log2 fold change,[11],-0.109
same,log2 fold change,[10],-0.203
